An excerpt weighted towards active compounds, which were near 3.1% of everything screened.
PLK1 PBD inh – qHTS for Inhibitors of PLK1-PDB (polo-like kinase 1 - polo-box domain): Primary Screen. 360,000 compounds, 2.8% hits. Serine/threonine-protein kinase PLK1 (Homo sapiens), P53350. Plk1 PBD binding of FITC phosphopeptide, fluorescence polarization. Potency, µM, inactives show max response, negative = inhibition, hits mostly inhibitors; note: potency is the fitted concentration of half-maximal effect; series mostly up to about 57 µM; nearly all actives have a fitted effect of over 65% in size
PI4K2A inh – qHTS for small molecular inhibitors of PI4K2A. Phosphatidylinositol 4-kinase type 2-alpha (Homo sapiens), Q9BTU6. purified PI4K2A, ADP-Glo luminescence, 1 h; active compounds read low. activity change, negative = inhibition, % at 76.9 µM. 420,000 compounds, 0.13% hits. AID 1346378, 2018; in the data active = activity change below about -50%; inconclusive = mostly about -30% to -49%;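 note: -100% = wells without enzyme as full effect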
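In this quantitative HTS, ADP production by PI4K2A was quantified luminescently after 1 h at ambient temperature; 100 microM adenosine served as plate-quality control.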
GLS inh – qHTS for Inhibitors of Glutaminase (GLS) | 410,000 compounds, 0.21% hits | Glutaminase kidney isoform, mitochondrial (Homo sapiens), O94925 | GLS enzymatic activity, qHTS titration | AID 624170, 2012 | Potency, µM (highest dose often 45.5 µM), inactives show top-dose activity change, negative = inhibition, usual class: inhibitors; note: potency is the fitted concentration of half-maximal effect
Target sequence (O94925 whole entry, looked up, canonical isoform): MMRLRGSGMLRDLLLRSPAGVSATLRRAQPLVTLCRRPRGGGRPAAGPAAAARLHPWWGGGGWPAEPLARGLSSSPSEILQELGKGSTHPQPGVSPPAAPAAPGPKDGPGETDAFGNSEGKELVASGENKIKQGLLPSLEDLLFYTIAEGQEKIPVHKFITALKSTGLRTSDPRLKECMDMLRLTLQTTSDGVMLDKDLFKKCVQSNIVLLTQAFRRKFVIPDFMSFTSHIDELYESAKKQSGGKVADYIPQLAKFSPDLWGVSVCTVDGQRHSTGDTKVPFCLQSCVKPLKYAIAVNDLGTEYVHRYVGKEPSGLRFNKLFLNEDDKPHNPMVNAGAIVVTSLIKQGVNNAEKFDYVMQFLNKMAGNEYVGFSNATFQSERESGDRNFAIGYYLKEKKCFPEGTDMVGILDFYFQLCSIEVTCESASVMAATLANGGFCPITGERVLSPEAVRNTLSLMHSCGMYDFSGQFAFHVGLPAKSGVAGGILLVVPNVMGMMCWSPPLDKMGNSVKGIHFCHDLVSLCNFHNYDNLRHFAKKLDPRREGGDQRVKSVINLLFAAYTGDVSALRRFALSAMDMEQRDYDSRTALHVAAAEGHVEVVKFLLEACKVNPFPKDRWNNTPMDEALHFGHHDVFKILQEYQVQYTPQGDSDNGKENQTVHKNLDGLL
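Human kidney-isoform GLS in 45 mM KH2PO4 pH 8.2, 0.02% Tween-20, with compound, started with 1mM L-Glutamine (added stock). Glutamate oxidase/HRP/Amplex red coupled fluorescence read at start and after 30 min at RT.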
VDR inh – Inhibitors of the vitamin D receptor (VDR): qHTS; Potency, µM, for the others: max response, negative = inhibition, usual class: inhibitors; 400,000 compounds, 0.93% hits; AID 504847, 2011; VDR-SRC2-3 peptide fluorescence polarization, 2 h; note: potency is the fitted concentration of half-maximal effect
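Fluorescence polarization assay measuring small-molecule disruption of VDR binding to the coregulator peptide SRC2-3. Compounds were pin-transferred (23 nl) into the reagent mix and incubated 2 h at room temperature before reading.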
KAT2A inh – qHTS Assay for Inhibitors of GCN5L2; 390,000 compounds, 0.21% hits; Potency, µM (top dose mostly 58.9 µM), for the others: top-dose activity change, negative = inhibition, most hits filed as inhibitors; Histone acetyltransferase KAT2A (Homo sapiens), Q92830; GCN5L2 HAT assay, ThioGlo1 CoA-SH fluorescence; note: potency is the fitted concentration of half-maximal effect
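Titration-based screen in which CoA formation is detected via maleimide probe ThioGlo1 (50uM) turning fluorescent on thiol reaction; substrates H3(1-25) 75uM and acetyl-CoA 70uM, GCN5L2 20nM, 20 min incubation at room temperature.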
* = called active by the depositor. Unless noted, calls come from the whole dose curve; as a rule, active = well fitted curve in the direction sought with a large enough effect; inconclusive = small, poorly fitted or top-dose-only effect, or another doubt; inactive = no such curve, though single readings can be large; an effect the other way counts as inactive or inconclusive. Unless noted, % is set by controls: 0 for no effect and ±100 for the full control effect.

Results for Cn1cc(P(=S)(N2CCOCC2)N2CCOCC2)cc1P(=O)(N1CCOCC1)N1CCOCC1 ?
PLK1 PBD inh: 13µM*; PI4K2A inh: -3; GLS inh: 13%; VDR inh: inconclusive; KAT2A inh: -15%

What do the screens show for `Cc1ccc(NC2SC(=O)N(Cc3cccc(C(=O)O)c3)C2=O)cc1` (centres undefined)?
PLK1 PBD inh: 21µM*; PI4K2A inh: 10; GLS inh: 15%; VDR inh: 4%; KAT2A inh: -4%

What do the screens show for `Cn1c(/C=C/c2ccc(Br)cc2)c([N+](=O)[O-])c(=O)n(C)c1=O`?
PLK1 PBD inh: -7%; PI4K2A inh: -13; GLS inh: 3%; VDR inh: 50µM*; KAT2A inh: 1%

What do the screens show for `Cc1cc(=O)nc2c3ccccc3n(CC(=O)NCCCN3CCOCC3)n12`?
PLK1 PBD inh: 19µM*; PI4K2A inh: -1; GLS inh: -1%; VDR inh: inconclusive; KAT2A inh: -3%

What do the screens show for `CC1(C)CC(=O)C2=C(C1)NC1=C(C(=O)c3ccccc31)C2c1ccc(Cl)cc1` (centres undefined)?
PLK1 PBD inh: -10%; PI4K2A inh: -3; GLS inh: -2%; VDR inh: -21%; KAT2A inh: -6%

How did COc1ccc2cc(C(=O)N/N=C/c3sc4ccccc4c3O)ccc2c1 do in these assays?
PLK1 PBD inh: -2%; PI4K2A inh: -4; GLS inh: 9%; VDR inh: -18%; KAT2A inh: -20%

Results for CN(CC(=O)Nc1ccccc1C(F)(F)F)Cc1c(O)ccc2ccccc12 ?
PLK1 PBD inh: 12µM*; PI4K2A inh: -1; GLS inh: inconclusive; VDR inh: inconclusive; KAT2A inh: -4%

How did Cc1ccc2c(c1)N(CCCC(=O)NCc1c(F)cccc1F)C(=O)CO2 do in these assays?
PI4K2A inh: 2

What do the screens show for `O=C1N=C(N2CCOCC2)S/C1=C1\C(=O)N(Cc2ccccc2)c2ccc(Br)cc21`?
KAT2A inh: -1%

Results for COc1ccc(C(=O)Oc2ccc3ccc(=O)oc3c2)cc1 ?
PLK1 PBD inh: 1%; PI4K2A inh: -2; GLS inh: -8%; VDR inh: 2%; KAT2A inh: 7%

Results for O=C(NCc1cccnc1)c1ccc(Cl)c(S(=O)(=O)N2CCCCCC2)c1 ?
PLK1 PBD inh: 27µM*; PI4K2A inh: -5; GLS inh: 43%; VDR inh: inconclusive; KAT2A inh: -1%

Results for Cc1nc(-c2ccc(S(=O)(=O)N3CCN(c4cccc(C)c4C)CC3)cc2)co1 ?
PLK1 PBD inh: 24µM*; PI4K2A inh: 6; GLS inh: 13%; VDR inh: inconclusive; KAT2A inh: -9%

What do the screens show for `O=C1NN(c2ccccc2)C(=O)/C1=C/c1ccc(-c2ccc(C(=O)O)cc2)o1`?
PLK1 PBD inh: 21µM*; PI4K2A inh: 0; GLS inh: 11µM*; VDR inh: inconclusive; KAT2A inh: inconclusive

How did Cc1cc(Br)ccc1N=C1NC(=O)CS1 do in these assays?
PLK1 PBD inh: 27µM*; PI4K2A inh: 2; GLS inh: -8%; VDR inh: -5%; KAT2A inh: -10%

What do the screens show for `Nc1ccc2c(c1)OC1(CCCC1)O2`?
PLK1 PBD inh: -19%; PI4K2A inh: 7; GLS inh: inconclusive; VDR inh: 79µM*; KAT2A inh: 15%

How did Cc1cc(C(=O)O)c2c(=O)n(C)c(=O)n(C)c2n1 do in these assays?
PI4K2A inh: 0; GLS inh: -7%; VDR inh: -11%; KAT2A inh: 2%

Results for O=C(Cc1ccc([N+](=O)[O-])cc1)N1N=C(c2ccncc2)CC1(O)C(F)(F)F (centres undefined) ?
PLK1 PBD inh: 27µM*; PI4K2A inh: -7; GLS inh: 2%; VDR inh: inconclusive; KAT2A inh: 0%

How did COc1cccc(-c2nc(NCc3cccs3)c3ccccc3n2)c1 do in these assays?
VDR inh: 50µM*; KAT2A inh: inconclusive

How did CN(C)CCCNc1cc(N2CCN(C3CCCCC3)CC2)c2noc3c2c1C(=O)c1ccccc1-3 do in these assays?
PI4K2A inh: -14; GLS inh: 11%; VDR inh: -23%; KAT2A inh: -2%

What do the screens show for `CCOC(=O)CC[C@@H]1CC[C@]2(CCCN(S(=O)(=O)c3ccccc3)C2)O1`?
PI4K2A inh: 3

What do the screens show for `O=C(NCc1cc(C(F)(F)F)ccc1Cl)c1cccc2c1C(=O)c1ccc(N3CCC(Cc4ccccc4)CC3)cc1S2(=O)=O`?
PLK1 PBD inh: 24µM*; PI4K2A inh: 1; GLS inh: -12%; VDR inh: -8%; KAT2A inh: -2%

What do the screens show for `COc1ccc2ccccc2c1C=NNC(=O)c1cc(-c2ccc(C)c(C)c2)n[nH]1`?
PI4K2A inh: 1

How did O=C(O)CC(NC(=S)NCc1ccccc1)C(=O)O (centres undefined) do in these assays?
PLK1 PBD inh: -7%; PI4K2A inh: 5; GLS inh: -2%; VDR inh: 1%; KAT2A inh: 83%

How did Cc1noc(NS(=O)(=O)c2ccc(NC(=O)c3cc(-c4ccccc4Cl)nc4ccccc34)cc2)c1C do in these assays?
PLK1 PBD inh: 38µM*; PI4K2A inh: 4; GLS inh: -15%; VDR inh: -17%; KAT2A inh: -11%

Results for O=c1[nH][nH]c2c1[C@H](c1ccc(F)cc1)O[C@H](C1CCCCC1)C2 ?
PLK1 PBD inh: -29%; PI4K2A inh: -2; GLS inh: 12%

How did Cn1ncc(Cl)c1C(=O)NC(=S)Nc1sc2c(c1C#N)CCCCC2 do in these assays?
PLK1 PBD inh: 8.4µM*; PI4K2A inh: -5; GLS inh: -12%; VDR inh: -8%; KAT2A inh: 7%

What do the screens show for `Cc1ccnc(NC(=O)/C=C/c2ccccc2[N+](=O)[O-])c1`?
KAT2A inh: 0%

Results for CCc1ccc(NC(=O)Cn2ncc3c4ccccc4n(C)c3c2=O)cc1 ?
PLK1 PBD inh: 24µM*; PI4K2A inh: -1; GLS inh: 5%; VDR inh: inconclusive; KAT2A inh: 1%

Results for CCc1oc(C(=O)O)cc1CN(CC)CC ?
PLK1 PBD inh: -8%; PI4K2A inh: 3; GLS inh: 0%; VDR inh: -4%

Assay outcomes: PubChem, National Center for Advancing Translational Sciences (NCATS)
